Screening data deposited in PubChem BioAssay by National Center for Advancing Translational Sciences (NCATS).
An excerpt weighted towards active compounds, which were near 3.2% of everything screened.
AmpC detergent = inhibitors of E. coli AmpC beta-lactamase with detergent. Potency, µM (highest dose often 114 µM), actives largely listed as inhibitors. AmpC hydrolysis of nitrocefin, absorbance 480 nm, 0.01% Triton. 370,000 tested, 0.041% active; also: nearly all actives have a fitted effect of over 25% in size
Target sequence (P00811 whole entry, looked up): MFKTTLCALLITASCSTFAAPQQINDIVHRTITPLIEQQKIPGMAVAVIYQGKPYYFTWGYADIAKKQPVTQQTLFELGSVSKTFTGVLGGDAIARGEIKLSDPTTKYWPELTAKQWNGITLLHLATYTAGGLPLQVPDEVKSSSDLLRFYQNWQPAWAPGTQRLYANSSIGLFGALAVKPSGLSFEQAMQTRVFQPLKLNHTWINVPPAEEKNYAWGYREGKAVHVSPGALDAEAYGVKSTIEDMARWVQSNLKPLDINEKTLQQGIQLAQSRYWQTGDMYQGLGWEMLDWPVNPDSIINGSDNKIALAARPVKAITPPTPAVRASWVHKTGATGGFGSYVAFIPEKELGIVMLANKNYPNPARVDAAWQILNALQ
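AmpC (5.3 nM in the dispensed reagent) in 20 mM phosphate pH 7.0 with 0.01% (detergent screen) or 0.0001% Triton X-100 was preincubated with compounds for 15 min at room temperature. Nitrocefin was then added from an 800 uM solution, and hydrolysis was followed at 480 nm.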
Sm TGR inh = S. mansoni TGR enzyme inhibition; Potency, µM (highest dose often 114 µM), usual class: inhibitors; purified TGR, DTNB reduction, TNB absorbance 405 nm; Q962Y6; 360,000 tested, 3% active; also: nearly all actives have a fitted effect of over 60% in size
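Kinetic colorimetric format: TGR-catalysed, NADPH-driven DTNB reduction monitored via TNB absorbance. Enzyme dispensed at 20 nM; compound exposure 15 min at room temperature before reaction start.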
AMA1 RON2 block = disrupts binding of P. falciparum AMA1 to RON2. 360,000 tested, 0.2% active. AID 720542. Potency, µM (titrated, usually from 58.2 µM), most hits filed as inhibitors. AlphaScreen AMA1-biotinylated RON2 peptide binding; also: nearly all actives have a fitted effect of over 45% in size
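AMA1 (3D7) with his tag at 25 nM final met compounds first, then biotinylated RON2 peptide at 25 nM; detection used donor plus acceptor beads, 10 µg/mL apiece, read by AlphaScreen after 30 min at room temperature.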
AmpC inh no detg = inhibitors of E. coli AmpC beta-lactamase without detergent | P00811 | AmpC nitrocefin hydrolysis, absorbance 480 nm, 0.0001% Triton | Potency, µM (series often up to 57.1 µM), actives largely listed as inhibitors | 330,000 tested, 0.52% active; also: nearly all actives have a fitted effect of over 20% in size
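AmpC (5.3 nM in the dispensed reagent) in 20 mM phosphate pH 7.0 with 0.01% (detergent screen) or 0.0001% Triton X-100 was preincubated with compounds for 15 min at room temperature. Nitrocefin was then added from an 800 uM solution, and hydrolysis was followed at 480 nm.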
RE007 growth inh = less growth of the S. pombe RE007 Vpr strain | S. pombe RE007 Vpr strain, BacTiter-Glo ATP luminescence, 24 h | 360,000 tested, 0.21% active | Potency, µM (doses to about 92.2 µM), usual class: inhibitors; active = well fitted falling curve with a large enough effect; inconclusive = small, poorly fitted or top-dose-only effect; inactive = no such curve, though single readings can be large or run the other way; also: nearly all actives have a fitted effect of over 50% in size
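Fission yeast strain RE007, carrying one chromosomally integrated HIV-1 vpr copy, was seeded at OD 0.01 in PMG+AL medium with 23 nL pinned compound. After 24 h at 30 °C and 99% humidity, viability was read by BacTiter-Glo luminescence.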
Hits are given with their value; i = inactive; ? = inconclusive; nt = no result given; ! = a repeat was not active; [ ] = remark or other dose. Unless noted, calls follow the shape of the dose curve; as a rule, active = well fitted curve in the direction sought with a large enough effect; inconclusive = small, poorly fitted or top-dose-only effect, or another doubt; inactive = no such curve, though single readings can be large; an effect the other way counts as inactive or inconclusive.

SMILES	AmpC detergent	Sm TGR inh	AMA1 RON2 block	AmpC inh no detg	RE007 growth inh
CC(C)CN(CCCNC(=O)c1cc(-c2cccs2)nc2ccccc12)CC(C)C	i	i	nt	nt	nt
Oc1cccc(C(Nc2ccccn2)c2ccc3cccnc3c2O)c1Cl (centres undefined)	i	3.16µM	nt	nt	nt
Cc1ccc(-c2nc3c(c(SCC(=O)N(C)c4ccccc4)n2)Cc2c(CO)cnc(C)c2O3)cc1	i	?	nt	nt	nt
CN1CCCN(CC(O)COCc2cccs2)CC1 (centres undefined)	i	50µM	i	i	i
COc1ccc2c(c1)c1c(c(=O)n(-c3cccc(C)c3)c(=O)n1Cc1cccc(Cl)c1)n2C	i	i	nt	nt	nt
CC(C)CC(c1nnnn1Cc1ccco1)N1CCN(c2cccc(Cl)c2)CC1 (centres undefined)	i	i	i	i	i
Cc1ccc(-n2c(=O)c3ccc(C(=O)NCc4ccccc4Cl)cc3n(CC(=O)Nc3ccc(C)cc3C)c2=O)cc1	i	i	nt	nt	nt
Cc1ccc(C(=O)NC(N2CCCC2)C(Cl)(Cl)Cl)cc1 (centres undefined)	?	35µM	i	i	i
CN1CCCC(C(=O)c2ccc(-c3ccccc3)cc2)C1 (centres undefined)	?	i	i	i	i
Cc1ccc(NC(=O)CNC(=O)c2cccs2)nc1	i	i	i	i	i
CCOc1cccc(CNc2ccc(O)cc2)c1OCc1ccccc1Cl	i	45µM!	i	i	?
CCN(CC)Cc1c(O)ccc2c1O/C(=C\C=C\c1ccccc1)C2=O	i	?	i	i	i
O=C(CN1CC[C@@]2(O)CCCC[C@H]2[C@@H]1c1ccc(F)cc1)NCc1ccco1	i	40µM	i	i	i
N#CC1(NC(=O)Cn2ncc(Cl)c(Cl)c2=O)CCCCC1	i	17.8µM	i	25.1µM	i
CCOC(=O)C(NC(=O)CC(C)C)(Nc1sc(C)c(CC)c1C#N)C(F)(F)F (centres undefined)	i	i	i	i	i
COCc1cc(CN2CCN(C)CC2)c(O)c2ncccc12	i	14µM	i	i	i
Cc1c(NC(=O)c2ccc(-c3cccc([N+](=O)[O-])c3)o2)cccc1-c1nc2cc(Cl)ccc2o1	i	35.5µM	nt	nt	nt
CN1CCN(CCCN2c3ccccc3Sc3ccc(Cl)cc32)CC1	i	i	16µM!	i	i
COCCN(CCOC)Cc1c(O)ccc2c1O/C(=C\c1ccc(C)o1)C2=O	i	1.8µM	i	i	i
O=S(=O)(c1ccccc1)N1CCN(S(=O)(=O)c2ccc(F)cc2)CC1	i	i	i	i	i
O=[N+]([O-])c1ccc(NC(=S)N/C(=N/CS(=O)(=O)c2ccccc2)c2ccccc2)cc1	i	20µM	i	i	i
N#CCCn1cc(C(=O)Nc2ccc(C(=O)O)cc2)c(-c2cccc(Br)c2)n1	?	100µM	i	i	i
COc1ccc(C(C)=O)cc1COC(=O)[C@H](Cc1ccccc1)NC(=O)c1ccco1	nt	nt	i	i	i
Cc1cc(C(=O)Nc2ccc(Cl)cc2)c(C)n1-c1ccccc1	i	50.1µM	i	i	i
CCCNC(=O)c1c(N)n(-c2cc(OC)cc(OC)c2)c2nc3ccccc3nc12	i	i	i	i	i
SMILES	AmpC detergent	Sm TGR inh	AMA1 RON2 block	AmpC inh no detg	RE007 growth inh
O=C1NC(=S)NC1=Cc1ccco1	nt	nt	?	nt	i
NS(=O)(=O)c1cccc(NC(=O)CSc2nc3ccc(Cl)cc3[nH]2)c1	?	i	i	18µM	i
NC(=O)[C@@H]1[C@@H]2C(=O)N(c3ccc(F)cc3)C(=O)[C@@H]2[C@H]2C=Cc3ccccc3N21	i	32µM	i	i	i
O=C(CSc1ccc(-c2ccco2)nn1)N1CCCCCC1	i	25µM	i	i	i
O=C(Nc1cccc(C(F)(F)F)c1)c1cccnn1	i	89µM	i	i	i
COC(=O)c1cccnc1N1CCN(c2ccccc2F)CC1	i	i	i	0.159µM	i
Nc1nc(-c2ccc(Br)cc2)cs1	i	i	i	?	i
CC(C)NC(=O)N1[C@H](c2cccs2)[C@@H](C)C(=O)[C@@H](C)[C@@H]1c1cccs1	i	i	nt	nt	nt
Cc1cc(C(=O)CSc2nncs2)c(C)n1Cc1ccco1	i	i	22µM	i	i
CC(=O)Nc1cccc(NC(=O)C2(c3cccs3)CCOCC2)c1	i	i	nt	nt	nt
CN1OC[C@@H]2CN(Cc3ccc4c(c3)OCO4)[C@H](c3ccc(N4CCCCC4)cc3)C[C@@H]21	nt	nt	14µM	nt	i
Cc1cc(C)c(S(=O)(=O)c2ccccc2C)c(SCC(C)C)n1	i	i	i	0.25µM	i
CC(Oc1ccccc1)C(=O)Nc1ccccc1C(=O)OCc1cc(=O)n2nc(C3CC3)sc2n1 (centres undefined)	i	i	nt	nt	nt
S=C(NCc1cccnc1)Nc1cc(Cl)cc(Cl)c1	i	28µM	i	i	i
COC(=O)/C(=C/c1cn(C)c2ccccc12)[N+](=O)[O-]	i	?	nt	i	nt
COc1ccccc1NC(=O)CN1C(=O)C(c2ccc(F)cc2)=NC12CCCCC2	i	i	nt	nt	nt
O=C(/C(=C(\O)c1ccccc1)c1nc2ccccc2[nH]1)c1ccccc1	i	i	i	i	i
NC(=O)C(=CNc1nc(-c2ccc(Cl)c(Cl)c2)cs1)C(N)=O	i	2.2µM	nt	14µM	nt
Cc1cc(C(=O)CCl)c(C)n1-c1ccon1	i	11µM	i	i	i
CCC(C)NC(=O)c1cnn(-c2cccc(F)c2)c1-n1cccc1 (centres undefined)	i	i	nt	nt	nt
CCCCN(CC)Cc1c(O)ccc2c(-c3ccccc3)cc(=O)oc12	i	50.1µM	i	i	i
O=C1CC(Sc2ncccn2)C(=O)N1c1ccccc1 (centres undefined)	i	?	i	i	i
O=C(O)c1ccc(N2CCc3ccccc32)c([N+](=O)[O-])c1	i	i	i	i	i
COc1ccc(N2CCN(CCCNC(=O)c3sc4ncccc4c3-n3cccc3)CC2)cc1	i	i	nt	nt	nt
COC(=O)/C(=C/c1c[nH]c2ccccc12)[N+](=O)[O-]	i	45µM	i	i	i
SMILES	AmpC detergent	Sm TGR inh	AMA1 RON2 block	AmpC inh no detg	RE007 growth inh
CCOc1cc(/C=N/NC(=O)C(N)=O)cc(Br)c1O	i	50µM	i	i	i
Fc1cc(Br)ccc1NC(=S)Nc1ccccc1	i	28µM	i	i	nt
CN(C)c1ccc(C=C2C=CC=C2)cc1	nt	nt	22.4µM	nt	i
CCC1CN(C(=O)N2CCC(C(=O)NCCc3cc(OC)ccc3OC)CC2)c2ccccc2O1 (centres undefined)	i	i	nt	nt	nt
O=C(Cn1c(=O)nc(-c2ccccc2F)c2cc(Cl)ccc21)N1CCN(c2ccccc2F)CC1	i	i	nt	nt	nt
O=C(O)c1ccc(-c2nc(-c3ccc(Cl)c(Cl)c3)cs2)cc1	i	?	i	i	i
NCC(c1ccccc1)c1c[nH]c2ccccc12 (centres undefined)	i	i	i	i[2.29 µM]	i
Cc1ccc(C(=O)NCc2ccco2)cc1Br	i	45µM	i	i	i
c1ccc(-c2nnc(CN3CCCCC3)o2)cc1	i	i	i	i	nt
